Only some compounds are listed: those with a hit (about 7.5% of all), similar ones and a draw of the others.
SMN2 splice up = qHTS Assay for Enhancers of SMN2 Splice Variant Expression. HEK293 SMN2-luciferase splicing reporter, luminescence, 30-36 h. Potency, µM (top dose mostly 46.1 µM), for the others: at the highest dose activity change, positive = activation, usual class: activators. 210,000 tested, 2.8% active; also: % of control where 0% means no effect; nearly all actives have a fitted effect of over 55% in size
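HEK293 cells carry an SMN2 minigene-luciferase reporter in which exon 7 inclusion puts luciferase in frame. Cells were seeded at 2000 cells/well, attached for 10-12 hours, then exposed to compounds for 30-36 hours at 37C before ONE-Glo luminescence.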
ELG1 genotox = qHTS screen for small molecules that induce genotoxicity in human embryonic kidney (HEK293T) cells expressing luciferase-tagged ELG1 | Potency, µM (highest dose often 46 µM), for inactives: at the highest dose activity change, positive = activation, hits mostly activators | AID 504466, 2011 | 330,000 tested, 1.3% active | HEK293T ELG1-luciferase reporter, luminescence, 16 h; also: % of control where 0% means no effect; nearly all actives have a fitted effect of over 60% in size
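HEK293T cells expressing luciferase-tagged ELG1 were treated with compound or DMSO for 16 hr at 37°C. Luciferase activity was then read after 30 min with ONE-Glo at room temperature; rising signal flags genetic stress.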
Rab9 promoter act = qHTS Assay for Rab9 Promoter Activators. Huh7 Rab9 promoter-luciferase reporter, luminescence, 24 h. Potency, µM (doses to about 9.22 µM), for inactives: at the highest dose activation, negative = inhibition, usual class: activators. 320,000 tested, 2.8% active. AID 485297, 2010; also: % of control where 0% means no effect; nearly all actives have a fitted effect of over 60% in size
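Luminescence from Amplite-detected luciferase (10 minutes, ambient) reports Rab9 promoter activation. Before that, stable Rab9-luciferase Huh7 cells (1500/well, reduced-serum OP-MEM I plus 10% FBS) were exposed to compound for 24 hours at 37C.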
FLuc modulator = qHTS profiling assay for firefly luciferase inhibitor/activator using purifed enzyme and Km concentrations of substrates (counterscreen for miR-21 project); Luciferin 4-monooxygenase (Photinus pyralis), P08659; purified FLuc, Km substrates, luminescence inhibition; Potency, µM (highest dose often 57.5 µM), without a hit: at the highest dose activity change, negative = inhibition, hits mostly inhibitors; 360,000 tested, 6.9% active;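 also: plate controls were vehicle for no effect and reference inhibitor for full effect; nearly all actives have a fitted effect of over 55% in size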
Target sequence (P08659 whole entry, looked up): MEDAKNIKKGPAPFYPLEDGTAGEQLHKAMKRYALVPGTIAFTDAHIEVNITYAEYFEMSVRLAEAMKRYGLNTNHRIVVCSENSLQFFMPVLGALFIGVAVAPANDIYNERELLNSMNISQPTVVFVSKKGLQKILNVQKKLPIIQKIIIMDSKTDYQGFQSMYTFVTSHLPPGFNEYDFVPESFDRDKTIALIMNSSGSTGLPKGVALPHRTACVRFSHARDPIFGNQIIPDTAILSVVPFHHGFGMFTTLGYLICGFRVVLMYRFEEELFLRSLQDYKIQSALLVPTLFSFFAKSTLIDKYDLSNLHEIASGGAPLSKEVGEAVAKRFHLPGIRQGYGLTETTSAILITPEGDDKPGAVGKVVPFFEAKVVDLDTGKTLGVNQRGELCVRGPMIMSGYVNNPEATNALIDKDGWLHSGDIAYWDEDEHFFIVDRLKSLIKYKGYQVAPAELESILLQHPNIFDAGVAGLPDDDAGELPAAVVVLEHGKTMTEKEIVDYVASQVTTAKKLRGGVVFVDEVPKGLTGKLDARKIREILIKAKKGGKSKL
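Biochemical qHTS of compounds, final roughly 60 µM downward over six points, against 10 nM purified firefly luciferase using Km concentrations of substrates (10 uM D-luciferin, 10 uM ATP) in Tris acetate pH 7.5 buffer; luminescence output.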
NPC1 promoter act = qHTS Assay for NPC1 Promoter Activators | AID 485313, 2010 | Huh7 NPC1 promoter luciferase reporter, 24 h | Potency, µM (top dose mostly 9.22 µM), without a hit: at the highest dose activation, most hits filed as activators | 320,000 tested, 2.4% active; also: % of control where 0% means no effect; nearly all actives have a fitted effect of over 60% in size
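Quantitative HTS used a cell-based reporter: Huh7 cells stably bearing the NPC1 promoter upstream of luciferase were treated with compounds for 24 h, and promoter activation was read as luminescence.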
Luc counter = Counterscreen for Luciferase (Kinase-Glo TM) Inhibition. 200,000 tested, 0.28% active. Potency, µM (titrated, usually from 38.3 µM), for the others: at the highest dose activity change, negative = inhibition, usual class: inhibitors. Kinase-Glo luciferase, ATP luminescence, 8 min. Luciferin 4-monooxygenase (Photuris pensylvanica), Q27757; also: % is scaled to controls: 0 for no effect and ±100 for the full control effect; nearly all actives have a fitted effect of over 60% in size
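Kinase-Glo luciferase light output from ATP and luciferin was measured with 10 uM ATP, within the enzyme's linear range. Buffer: 50 mM imidazole pH 7.2, 50 mM KCl, 7 mM MgCl2, 0.01% Tween 20, 0.05% BSA; luminescence read after 8 min at ambient temperature.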
* marks the source's active call; other numbers are inactive results; [ ] = dose if it differs, or a comment. Calls follow the shape of the dose curve; as a rule, active = well fitted curve in the direction sought with a large enough effect; inconclusive = small, poorly fitted or top-dose-only effect, or another doubt; inactive = no such curve, though single readings can be large; an effect the other way counts as inactive or inconclusive. Potency is read from the fitted curve at half-maximal effect.

O=C(O)c1cc(-c2ccc(O)cc2)on1 was read as ELG1 genotox 0%, Rab9 promoter act 0%, FLuc modulator 3%, NPC1 promoter act -4% and Luc counter 2%.
For CC(C)(C)c1ccc(/C=C2\SC(=O)N(CCNC(=O)c3cccc(S(=O)(=O)N4CCOCC4)c3)C2=O)cc1 the results were SMN2 splice up -53%, ELG1 genotox inconclusive, Rab9 promoter act 0.89µM*, FLuc modulator 0.54µM*, NPC1 promoter act 0.71µM* and Luc counter -2%.
Screening O=C(Nc1cccc(OCC(=O)N2CCOCC2)c1)c1ccc(C(F)(F)F)cc1 returned ELG1 genotox -15%, Rab9 promoter act -15%, FLuc modulator 15µM* and NPC1 promoter act -6%.
`O=C(NC(=S)Nc1ccccc1Br)c1ccc2c(c1)OCO2` gave ELG1 genotox inconclusive, Rab9 promoter act 11%, FLuc modulator 9.5µM* and NPC1 promoter act inconclusive.
`O=C(Nc1cccc(F)c1)c1ccc2snnc2c1` gave SMN2 splice up 8% and FLuc modulator 1%.
`Cc1ccc(-c2csc(N)n2)s1` gave SMN2 splice up 3%, ELG1 genotox inconclusive, Rab9 promoter act 8%, FLuc modulator 15µM*, NPC1 promoter act inconclusive and Luc counter -9%.
For N/C(=N\OC(=O)C(c1ccccc1)c1ccccc1)c1cccnc1 the results were SMN2 splice up -6%, ELG1 genotox 1%, Rab9 promoter act -2%, FLuc modulator 0%, NPC1 promoter act 1% and Luc counter 0%.
Cc1noc(NS(=O)(=O)c2ccc(N/C=C\C(=O)c3ccncc3)cc2)c1C was read as SMN2 splice up -4%, ELG1 genotox -4%, Rab9 promoter act 9%, FLuc modulator -1%, NPC1 promoter act -3% and Luc counter 14%.
Cc1ccc(C)c(Nc2nc(-c3cccnc3)cs2)c1 was read as ELG1 genotox -7%, Rab9 promoter act 0%[1.84 µM], FLuc modulator inconclusive and NPC1 promoter act 13%.
O=C(Nc1ccc2nc3n(c(=O)c2c1)CCCCC3)c1ccccn1 was read as SMN2 splice up 3.2µM*, ELG1 genotox inconclusive, Rab9 promoter act 1.1µM*, FLuc modulator 7.6µM*, NPC1 promoter act 1.6µM* and Luc counter -9%.
Screening Cc1ccc(-n2c(C)cc(/C=N/NC(=O)c3ccncc3)c2C)cc1C returned SMN2 splice up -22%, ELG1 genotox -1%, Rab9 promoter act 24%, FLuc modulator 8.5µM*, NPC1 promoter act -7% and Luc counter -3%.
For Nc1ccccc1Nc1cc(-c2ccccc2)nn1-c1ccccc1 the results were SMN2 splice up 12%, ELG1 genotox 8%, Rab9 promoter act 16%, FLuc modulator 17µM*, NPC1 promoter act 10% and Luc counter -2%.
O=C(c1ccc2c(c1)OCO2)N1CCCC1 was read as SMN2 splice up -2%, ELG1 genotox -1%, Rab9 promoter act 6%, FLuc modulator -8%, NPC1 promoter act 2% and Luc counter -2%.
Screening Cc1cccc(-c2nc(-c3ccc4c(c3)[nH]c(=O)n4C)no2)c1 returned FLuc modulator 1%.
For CSc1nsc(/C=C/Nc2ccc(C)cc2)c1C#N the results were SMN2 splice up inconclusive, FLuc modulator 1.3µM* and Luc counter -3%.
O=C(/C=C/c1ccc(Cl)cc1Cl)Nc1ccc(CN2CCOCC2)cc1 was read as SMN2 splice up -77%, ELG1 genotox 9%, Rab9 promoter act -22%, FLuc modulator 7.6µM*, NPC1 promoter act -8% and Luc counter 0%.
`COCCNC(=O)c1ccc(Cl)c(Cl)c1` gave SMN2 splice up -3%, ELG1 genotox 0%, Rab9 promoter act 3%, FLuc modulator -1%, NPC1 promoter act 0% and Luc counter -3%.
For COc1ccc(S(=O)(=O)Nc2noc3ccccc23)cc1 the results were ELG1 genotox 3%, Rab9 promoter act -2%, FLuc modulator -2% and NPC1 promoter act 0%.
CCS(=O)(=O)c1ncc(Cl)c(C(=O)N(Cc2ccccc2)Cc2ccco2)n1 was read as SMN2 splice up 17% and FLuc modulator -11%.
CC1=NN(c2ccc(C(=O)O)cc2)C(=O)/C1=C/c1ccc(-c2ccccc2F)o1 was read as ELG1 genotox 11%, Rab9 promoter act 5%, FLuc modulator 4.8µM* and NPC1 promoter act -5%.
CCC(CC)C(=O)NCCc1cc2cc(C)c(C)cc2[nH]c1=O was read as SMN2 splice up 15%, ELG1 genotox -9%, Rab9 promoter act -4%, FLuc modulator 0%, NPC1 promoter act -5% and Luc counter 2%.
O=[N+]([O-])c1ccc(N/N=C/c2ccccc2O)cc1 was read as ELG1 genotox inconclusive, Rab9 promoter act 20%, FLuc modulator 15µM* and NPC1 promoter act -7%.
For Cc1ccc(COc2ccc(Br)cc2/C=N/O)cc1 the results were SMN2 splice up 10%, ELG1 genotox inconclusive, Rab9 promoter act inconclusive, FLuc modulator 13µM*, NPC1 promoter act inconclusive and Luc counter -4%.
Screening C1OCOCO1 returned SMN2 splice up 2%.
COc1cc(C(=O)Nc2ccc(N(C)C)cc2)c([N+](=O)[O-])cc1OC was read as SMN2 splice up -3%, ELG1 genotox inconclusive, Rab9 promoter act -4%, FLuc modulator 4.8µM*, NPC1 promoter act 9% and Luc counter -4%.
For COc1ccccc1-n1c(=O)oc2ccc(Cl)cc2c1=O the results were ELG1 genotox 6%, Rab9 promoter act 4%, FLuc modulator 13µM*, NPC1 promoter act inconclusive and Luc counter -3%.
Screening COc1ccc(NC(=O)Nc2nc3ccccc3s2)cc1 returned ELG1 genotox inconclusive, Rab9 promoter act 1.6µM*, FLuc modulator 2.4µM* and NPC1 promoter act 1.8µM*.

Source: PubChem
